Measured values published in PubChem BioAssay.
Unmarked numbers belong to inactive results. The rule behind the calls is not given here.

Each compound was assayed against Pantothenate synthetase (Mycobacterium tuberculosis (strain ATCC 25618 / H37Rv)) (UniProt P9WIL5) (assay: Recombinant Mtb pantothenate synthetase (PanC) inhibitors, coupled enzyme, confirmatory (AID 375;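 note: 0% = full reaction with vehicle and 100% = no enzyme background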)). Details: coupled enzyme assay; at 10 µM, hits give high values.
Sequence of Pantothenate synthetase (Mycobacterium tuberculosis (strain ATCC 25618 / H37Rv)) (P9WIL5 whole entry, looked up): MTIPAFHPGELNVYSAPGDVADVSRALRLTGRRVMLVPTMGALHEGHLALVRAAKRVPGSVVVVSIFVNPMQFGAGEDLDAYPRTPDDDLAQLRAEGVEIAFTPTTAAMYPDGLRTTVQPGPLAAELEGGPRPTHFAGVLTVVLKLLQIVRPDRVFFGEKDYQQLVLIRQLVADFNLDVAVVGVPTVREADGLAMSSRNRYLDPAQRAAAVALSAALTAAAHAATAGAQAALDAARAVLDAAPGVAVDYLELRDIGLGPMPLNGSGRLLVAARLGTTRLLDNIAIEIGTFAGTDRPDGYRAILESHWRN

Compound | inhibition [%]
Cc1cc(C)n(-c2nnc(C)n2/N=C/c2ccco2)n1 | 1
CCOC(=O)c1[nH]cc(-c2ccccc2)c1N1CCOCC1 | 0
Cc1nnc(SCC(=O)N2CCN(S(=O)(=O)c3ccccc3)CC2)[nH]c1=O | 0
O=C(Nc1cccc(F)c1)c1ccc2c(c1)OCO2 | 2
CCn1c(SCC(=O)Nc2cc(C)ccc2C)nc2c(c1=O)SC(C)C2 (stereo not given) | 0
COc1cc(C(=O)Nc2nc(-c3cccs3)cs2)cc(OC)c1OC | 0
CCOC(=O)CSC1=C(C#N)C(c2ccc(Cl)cc2)C(C(=O)OC)C(=O)N1 (stereo not given) | 0
CCOc1ccc2nc(N3CCC(C(=O)N4CCN(C5CCCCC5)CC4)CC3)sc2c1 | 0
CC1CC(=O)C2=C(C1)OC(N)=C(C#N)C2c1coc2ccccc2c1=O (stereo not given) | 6
COc1ccc(N=C2C(=O)Nc3ccccc32)cc1 | 0
CCc1ccc(NC(=O)CS(=O)CC(=O)NC(C)CCc2ccco2)cc1 (stereo not given) | 2
CC1Cc2ccccc2N1C(=O)c1cnsn1 (stereo not given) | 0
CC(C)=CC(=O)Nc1ccc(Br)cc1 | 0
O=C(CCCNS(=O)(=O)c1ccccc1)NCc1ccco1 | 0
Cc1ccc2cc(CN(CCN3CCCC3)C(=O)Nc3ccc(F)cc3)c(=O)[nH]c2c1C | 0
COc1ccccc1N1CCN(S(=O)(=O)CC23CCC(CC2=O)C3(C)C)CC1 (stereo not given) | 1
CCCCc1cc2c(c(NC(C)=O)n1)c(=O)oc1ccccc12 | 0
CCCC(=O)N(c1ccc2oc(=O)sc2c1)S(=O)(=O)c1ccccc1 | 0
S=c1[nH]nc(-c2cccc(Br)c2)o1 | 10
CCOC(=O)CN1C(=O)C(=O)c2cccc(C)c21 | 0

Compound | inhibition [%]
CCCCC(NS(=O)(=O)c1ccc(OC)cc1)C(=O)O (stereo not given) | 0
CC(C)(C)OC(=O)N1CCN(c2ccc(NC(=O)c3cc4ccccc4oc3=O)cc2)CC1 | 6
CC(C)CN(CC(C)C)C(=O)CS(=O)(=O)Cc1ccccc1 | 0
Cc1ccc(NC(=O)CS(=O)CC(=O)NCC2CCCO2)cc1 (stereo not given) | 0
COC(=O)CC1SCCNC1=O (stereo not given) | 0
COC(=O)c1cc(=O)nc2sc(-c3cccs3)nn12 | 8
CC(=O)NS(=O)(=O)c1ccc(NC(=O)c2ccccc2F)cc1 | 0
Cc1cccc(-n2c(N)c(C(=O)N3CCN(C)CC3)sc2=S)c1 | 1
Cc1cc(NC(=O)CSc2nnc(C3CC3)n2C)no1 | 0
Cc1ccc(Nc2cc(-n3nc(C)cc3C)ncn2)cc1 | 0
COc1ccccc1N1CCN(c2cc(=O)n(Cc3ccc(F)cc3)c(=O)[nH]2)CC1 | 0
CCOC(=O)c1ccccc1NC(=O)c1c(O)c2ccccc2n(CC)c1=O | 0
CC(C(=O)N1CCOCC1)N1c2cccc3cccc(c23)S1(=O)=O (stereo not given) | 8
CCCc1cc(C(=O)Nc2ccccc2SC)no1 | 0
CC(=O)SCC(=O)N=c1sc2cc(F)ccc2n1C | 0
Cc1cc(C)nc(N2CCC(C(=O)NCc3cccc(C(F)(F)F)c3)CC2)n1 | 3
COc1cc(SC)ccc1C(=O)Nc1ccon1 | 0
CCOc1ccc(-c2cc(CCCC(=O)N3CCN(c4ccc(OC)cc4)CC3)no2)cc1 | 0
Cc1cc(C)cc(NS(=O)(=O)c2ccc3[nH]c(=O)[nH]c3c2)c1 | 0
CCC(C)(C)n1nnnc1C(c1cc2cc(C)ccc2[nH]c1=O)N1CCCC1 (stereo not given) | 8
